# Source: PubChem BioAssay
# Calb FLC: C. albicans growth inhibition with fluconazole, primary screen, CaCi-2 strain, Alamar Blue fluorescence. actives 0.57% (n = 300,000). C. albicans CaCi-2 (fluconazole-resistant clinical isolate) + fluconazole, 48 h. AID 1979, 2009. growth inhibition, % (no concentration beside the values);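 active = growth inhibition above about 58% in most replicates, limit read from the data, passing the limit was not always enough; inconclusive = exactly half the replicates above a set limit; inactive = most replicates below a set limit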;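 also: all wells also contain fluconazole at 8 µg/ml as a sub-toxic cotreatment; 0% = median of DMSO wells and 100% = median of geldanamycin control wells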
# Beta cell apopt: inhibitors of cytokine-induced beta cell apoptosis, primary screen, luminescence; INS-1E cytokine-induced death, ATP luminescence, 48 h; percent of positive-control rescue, neutral wells zero; protection from apoptosis, % (concentration not given with the values); actives 0.8% (n = 300,000);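 active = Every replicate reaches about 75%, or at least half do and their mean reaches it too, limit read from the data; inconclusive = At least half of replicates reach the limit but their mean does not; inactive = Under half of replicates reach the limit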;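 also: 0% = cytokine-treated negative control wells and 100% = positive control rescue; higher means more ATP so stronger rescue from cytokine killing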
# Jurkat NFkB inh: inhibitors of induced NF-kB luciferase reporter, primary screen, TCR NF-kB activation inhibitor project, cell-based, luminescence, uHTS | Jurkat, PMA/ionomycin-induced NF-kB luciferase reporter | inhibition, % at 4 µM | actives 0.53% (n = 330,000) | AID 435003, 2010; in the data active = inhibition above about 50%
# Shn3 inh set2: reduction of Shn3 3'UTR firefly luciferase signal, primary screen, Schnurri-3 inhibitor project, cell-based, Clone20 osteoblasts, set 2. Clone20 osteoblast Shn3 3'UTR firefly luciferase, 24 h. actives 0.52% (n = 360,000). inhibition, % at 12.5 µM;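 active = mean inhibition of at least 75% with every replicate also reaching 75%; inconclusive = mean inhibition at least 75% but some replicate below; inactive = mean inhibition below 75%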;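 also: 0% = median of neutral control wells and 100% = pilot-screen positive control compound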
# 697 NFkB inh: inhibitors of PMA/ionomycin-induced NF-kB reporter, 697 cells, primary screen, B-cell NF-kB inhibitor project, cell-based, luminescence, uHTS; 697 B-cell NF-kB luciferase reporter, 16 h; inhibition, % at 4 µM; actives 0.33% (n = 330,000); AID 435022, 2010; in the data active = inhibition above about 35%
# Jurkat NFkB conf: PMA/ionomycin-induced NF-kB reporter inhibitors, Jurkat retest, confirmation, T-cell NF-kB inhibitor project, cell-based, luminescence, single concentration; shares compounds with Jurkat NFkB inh; Jurkat NF-kB luciferase, 16 h; inhibition, % at 4 µM; actives 27% (n = 2,700); AID 435020, 2010;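 active = inhibition reaching about 45% at 4 µM in either replicate, limit read from the data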;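 also: plate controls were PMA/ionomycin stimulated DMSO wells for no effect and unstimulated DMSO wells for full effect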
# * = called active by the depositor; ? = inconclusive; / = no result given. Sampled rows, rich in hits. Any-hit rate of the full collection: about 2%.
SMILES,Calb FLC,Beta cell apopt,Jurkat NFkB inh,Shn3 inh set2,697 NFkB inh,Jurkat NFkB conf
C[C@@H]1CN([C@H](C)CO)C(=O)c2c(c3ccccc3n2C)-c2ccccc2CO[C@H]1CN(C)C(=O)Nc1ccccc1,/,/,/,-14.8,/,/
COc1ccc2c(c1)c1c(n2C)[C@@H]2CC=C(CO)[C@@H](C1)N2C,/,-4.7,-8.4,20.1,-11.9,/
CSC1=NC(C(Cl)(Cl)Cl)N=C(c2ccc(C)cc2)N1 (stereo unspecified),-3.5,4.7,70.2*,-7.1,-4.6,44.0
O=C(OCc1cn([C@H]2C[C@H](c3ccc(Cl)cc3)N(CC3CCCCC3)C[C@@H]2O)nn1)c1ccccc1,/,/,/,-17.1,/,/
CCN(c1ccccc1)S(=O)(=O)c1ccc(OC)c(NC(=O)c2cc(F)c(F)c(F)c2F)c1,/,2.3,-8.8,13.4,17.7,/
Cc1ccccc1-c1cc(-c2ccccc2O)on1,25.3,-6.1,-192.7,-45.0,-98.0,-128.0
C=CCSc1nnc(-c2ccc(Cl)cc2Cl)o1,14.1,5.0,-150.2,-77.7,-125.1,-102.6
C[C@@H](CO)NC(=O)c1ccc2c3n(nc2c1)-c1ccccc1CO3,-9.6,/,-98.6,2.6,-91.9,/
COc1ccccc1NC(=O)/C(C#N)=C/C=C/c1ccco1,-1.1,6.8,58.9*,-24.6,0.0,-6.8
COc1ccccc1-n1nnnc1SCC(=O)NC1CCCCC1,-1.1,5.4,-0.3,-7.6,18.3,/
COc1ccc(S(=O)(=O)NCc2ccccn2)cc1NC(=O)c1ccccc1,0.1,4.3,43.5,0.3,-2.5,/
CC(SCc1ccccc1)C(=O)Nc1ccc(F)cc1 (stereo unspecified),1.9,-0.2,2.4,6.6,3.8,/
CC(C)(C)NC(=O)CN(C(=O)c1snc(C(=O)NC2CCCCC2)c1N)c1ccccc1F,-6.0,-6.7,-0.7,35.5,-4.0,/
COCCNC(=O)C(=O)Nc1ccc2c(c1)N(S(=O)(=O)c1cccs1)CCC2,2.4,7.2,60.1*,18.2,3.2,24.4
S=C(c1ccc(-c2cccc(Cl)c2)o1)N1CCCCC1,7.7,5.1,-165.9,-86.3,-178.0,-90.2
CC1(C)CC(=O)c2c(O)cc(OCc3ccc(Br)cc3)cc2O1,10.2,5.9,-152.6,-76.2,-137.0,-68.5
CCC(=O)Nc1ccc(-c2ccc(NC(=O)CC)c(OC)c2)cc1OC,5.9,4.2,-8.2,-9.0,10.2,/
Cn1c(=O)[nH]c(=O)c2c1nc(CN1CCN(c3cccc(Cl)c3)CC1)n2Cc1ccccc1Cl,4.8,/,56.9*,-14.9,-30.5,12.3
CC1(C)S[C@@H]2[C@H](NC(=O)[C@H](N)c3ccccc3)C(=O)N2[C@H]1C(=O)OC1OC(=O)c2ccccc21 (stereo partly specified),/,/,15.3,0.8,17.9,/
CCOC(=O)CSc1nc2ccc(C)cc2cc1C#N,-9.9,-0.9,-146.6,-126.3,-110.4,/
Cc1ccc(Nc2nc(-c3c(C)nc4ncccn34)cs2)cc1,21.1,9.4,67.6*,28.3,19.9,48.5*
CCCOc1c(OC)cccc1C1CC(=O)Nc2cc(OC)c(OC)c(OC)c21 (stereo unspecified),-0.9,3.1,-10.1,-0.4,17.5,/
CCOC(=O)C(C)Oc1cccc2c(=O)n(CC(=O)NCc3ccccc3)ccc12 (stereo unspecified),5.4,13.3,71.8*,22.7,-17.3,57.5*
Cc1ccc(S(=O)(=O)Nc2cc3c4c(c2)CCN4C(=O)CC3)cc1,22.6,/,-7.7,2.0,18.3,/
CC(C)n1c(CN(C)Cc2ccccc2)nc2c1c(=O)n(C)c(=O)n2C,-5.9,96.0*,57.3*,/,-0.2,53.1*
SMILES,Calb FLC,Beta cell apopt,Jurkat NFkB inh,Shn3 inh set2,697 NFkB inh,Jurkat NFkB conf
O=C(Nc1cccc(S(=O)(=O)N2CCCC2)c1)c1ccc(Cl)nc1,/,4.1,63.3*,40.4,-39.5,31.9
O=C(O)C(Cc1c[nH]c2ccccc12)N1C(=O)C2C3c4ccccc4C(c4ccccc43)[C@@H]2C1=O (stereo partly specified),1.2,-1.7,-1.2,-16.8,18.6,/
NC(=O)C1CCN(C(=O)c2ccc(Cl)c(NC(=O)c3cccs3)c2)CC1,/,/,/,5.8,/,/
O=S(=O)(C/C(=C/CO)S(=O)(=O)c1ccccc1)c1ccccc1,12.0,90.3*,71.9*,94.2*,-73.6,58.2*
Cc1cccc(Nc2nc(-c3ccc(F)cc3)cs2)n1,-24.7,6.6,-129.0,-107.8,-209.8,/
O=C(NCc1ccco1)C1CC(c2ccc(C(F)(F)F)cc2)=NO1 (stereo unspecified),-11.7,2.4,50.2*,-8.6,1.1,19.4
NNC(=O)COc1ccccc1F,-0.6,-3.5,96.2*,-20.1,-0.6,2.5
O=C(O)c1cccc(NC(=S)NC(NC(=O)c2cccc([N+](=O)[O-])c2)C(Cl)(Cl)Cl)c1 (stereo unspecified),-13.1,10.0,-4.2,-18.7,-27.5,/
COc1ccccc1N(Cc1ccccc1)S(=O)(=O)c1cccc(C(=O)Nc2ccc(C)cn2)c1,7.0,23.2,-9.6,41.4,-28.7,/
Cc1cc2oc3ccc(NCCCn4ccnc4)cc3c(=O)c2cc1C,85.7*,/,-167.5,-21.7,-199.1,-19.9
COc1ccc(CNC(=O)Cn2c(=O)n(CCC(=O)N3CCCCC3)c(=O)c3sccc32)cc1,-4.3,1.3,-1.8,-4.4,18.2,/
O=C(N/N=C/c1ccc2c(c1)OCO2)c1cc(-c2ccncc2)nc2ccccc12,-3.3,5.6,57.3*,-1.1,-36.3,2.7
Cc1ccc(C(=O)Sc2cccccc2=O)cc1,-3.4,34.0,90.3*,95.6*,-85.6,14.3
CC(C)(C)C(=O)Nc1ccc(NC(=O)c2ccco2)nc1,10.9,2.0,77.9*,90.0*,-32.8,87.9*
O=C(Cc1ccc(Cl)cc1)Nc1ncc([N+](=O)[O-])s1,59.8,/,/,-74.2,/,/
O=C(NCc1ccccc1)c1cc(C2CCCN(C(=O)C3CCCCC3)C2)on1 (stereo unspecified),/,/,/,6.8,/,/
O=C(c1ccc(CS(=O)c2ccccc2Cl)o1)N1CCN(c2ccccn2)CC1 (stereo unspecified),-2.0,-3.2,52.2*,1.1,-43.1,48.0
CC(C)c1cc(C(=O)Nc2cccc(Cl)c2)no1,-18.0,-1.0,-231.9,-45.6,-141.5,-91.4
C/C(=N\OCc1cccc(C(=O)O)c1)c1ccc(Cl)cc1,8.3,2.8,62.1*,37.2,13.3,37.8
COc1ccccc1C1=NOC(COc2ccc3c(C)cc(=O)oc3c2)C1 (stereo unspecified),-3.6,19.8,67.0*,/,-3.7,39.2
CCCN1CCC(=NNc2ccc(S(=O)(=O)N(CC)CC)cc2[N+](=O)[O-])CC1,-15.8,-3.7,58.8*,16.2,-11.7,-6.8
Cc1ccc(Cl)cc1NC(=O)CN1C(=O)NC(C)(C2CC2)C1=O (stereo unspecified),/,-2.0,-38.8,5.6,-41.2,/
